Assay outcomes from PubChem BioAssay.
This is a sample that favours compounds with a hit; in the whole collection about 3.4% have one here.
FBW7 activator – FBW7 E3 ligase activators, primary screen, biochemical, AlphaScreen, human; F-box/WD repeat-containing protein 7 (Homo sapiens), Q969H0; AlphaScreen FBW7–phospho-cyclin E peptide binding, activator screen; normalized activity (activation), % at 26.1 µM; 650,000 compounds, 0.13% hits; AID 1259310, 2017; in the data active means normalized activity above about 1.9%;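 further: purified mutant Fbw7 with reduced substrate affinity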
TEAD-YAP block – TEAD-YAP interaction inhibition, primary screen, TEAD-YAP interaction inhibitor project, luminescence, HEK-TIYL cells; AID 1259422, 2018; inhibition, % at 9.12 µM; TEAD-Gal4/YAP UAS-luciferase luminescence; 640,000 compounds, 1.4% hits; in the data active means inhibition above about 32%;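 further: 0% = median of test compound wells and 100% = reference inhibitor wells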
MITF primary – MITF inhibitors, primary screen, biochemical, AlphaScreen, human | 650,000 compounds, 0.91% hits | inhibition, % at 2.6 µM | AlphaScreen MITF homodimerization, bead proximity signal; in the data active means inhibition above about 50%;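 further: 0% = vehicle wells with protein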
GPR151 activ – activators of human GPR151, primary screen, cell-based, PathHunter beta-arrestin, luminescence. AID 1508602, 2020. G-protein coupled receptor 151 (Homo sapiens), Q8TDV0. activation, % at 11.2 µM. 650,000 compounds, 1% hits. PathHunter beta-arrestin GPR151 cells; in the data active means activation above about 4.9%;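 further: 0% = median of compound wells and 100% = cells with positive control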
Target sequence (Q8TDV0 whole entry, looked up): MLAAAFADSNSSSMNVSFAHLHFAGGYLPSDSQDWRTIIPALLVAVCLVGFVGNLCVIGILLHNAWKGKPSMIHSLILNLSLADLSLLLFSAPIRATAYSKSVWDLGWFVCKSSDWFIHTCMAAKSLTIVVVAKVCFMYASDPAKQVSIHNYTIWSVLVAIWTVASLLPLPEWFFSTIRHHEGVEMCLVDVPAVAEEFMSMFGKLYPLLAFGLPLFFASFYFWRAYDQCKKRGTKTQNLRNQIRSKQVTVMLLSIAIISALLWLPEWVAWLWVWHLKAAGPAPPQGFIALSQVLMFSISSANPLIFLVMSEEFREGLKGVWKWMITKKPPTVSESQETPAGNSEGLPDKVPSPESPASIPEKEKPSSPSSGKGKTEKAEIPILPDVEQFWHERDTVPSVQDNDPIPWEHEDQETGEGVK
* = called active by the depositor.

SMILES | FBW7 activator | TEAD-YAP block | MITF primary | GPR151 activ
Cn1c(=O)c2c(nc(SCc3ccccn3)n2C)n(C)c1=O | 0 | 13 | 13 | 0
Cn1c(=O)c2c(nc(Cl)n2Cc2c(F)cccc2Cl)n(C)c1=O | 0 | 1 | 2 | 2
COc1ccccc1CC(=O)N1CC[C@@H]2[C@H](CCCN2C(=O)CCc2cccs2)C1 | 0 | 19 | -36 | -1
c1cncc(-c2nc(NCCCn3ccnc3)cc(-c3ccncc3)n2)c1 | -1 | 13 | 13 | -1
C=C(C)[C@H]1Cc2nc(N)nc(C)c2C1 | 0 | -11 | 17 | 0
CCCCOc1ccc(C2=N/C(=C\c3cccc(OC)c3OC)C(=O)O2)cc1 | 0 | -2 | -6 | 1
Cc1csc(C(C)NC(=O)CCC2(Cc3ccc4c(c3)OCO4)CCC(=O)N2)n1 (stereo not given) | 0 | -4 | -1 | -1
COC(=O)C(Cc1ccccc1)NCc1ccc(Cl)cc1 (stereo not given) | 0 | -10 | 43 | 0
O=Cc1ccc(-c2ccc(C(=O)O)c(O)c2)o1 | 0 | 3 | 86* | -1
Cc1cccc(Nc2nc3nonc3nc2Nc2ccc(I)cc2)c1C | 0 | 13 | 8 | 0
CCOC(=O)c1ccc(N2N=C(C(F)(F)F)/C(=C/C=C/c3ccco3)C2=O)cc1 | 0 | 3 | 64* | 0
COc1ccc(-c2noc(C3CCCN(C(=O)Nc4cccc(F)c4)C3)n2)cc1 (stereo not given) | 0 | -31 | -2 | 0
O=C(O)C1CCC1C(=O)N1CCC2(CC1)OCc1cc(-c3ccc(F)cc3)ccc1O2 (stereo not given) | 0 | -23 | 14 | 0
COc1cccc2c1OC(c1cccc(Cl)c1)N1N=C(c3ccc(C)o3)CC21 (stereo not given) | 0 | 41* | 5 | -1
CCOc1ccc(CN2CCC(C(=O)NCC3CCCO3)CC2)cc1 (stereo not given) | 0 | -3 | 36 | 0
COc1ccc(OCCOCCOc2ccccc2C=O)cc1 | 0 | 46* | -7 | -1
CC1=C(C(=O)Nc2ccccc2)C(c2ccccc2)n2c(s/c(=C/c3ccc4c(c3)OCO4)c2=O)=N1 (stereo not given) | 0 | -2 | 2 | 1
O=C1CCCN1CCCNc1nc(NCCCN2CCCC2=O)c2ncn(-c3ccsc3)c2n1 | 0 | 39* | -1 | 1
NC(=O)c1ccc(Nc2nccc(-c3cccc(Nc4ccccc4)c3)n2)cc1 | 1 | 46* | 5 | -2
COc1ccc(CN2CCN(C(=O)c3ccc(S(=O)(=O)c4ccc(F)cc4)c([N+](=O)[O-])c3)CC2)c(OC)c1OC | 0 | 43* | -11 | -1
c1ccc2c(c1)CCN(c1nc3cc4c(cc3s1)OCCO4)C2 | 0 | 89* | 4 | -5
Cc1cc(-c2ccc(S(=O)(=O)Nc3cccc(-c4ccno4)c3)cc2)on1 | 1 | 16 | -1 | 1
COCCNC(=O)CN(C(=O)CCC(=O)Nc1ccccn1)c1ccc2c(c1)OCO2 | 0 | -5 | 8 | -1
COc1ccc([C@@H]2CCN(C(=O)c3cc(F)cc(F)c3)C[C@H]2O)cc1 | 0 | -9 | -8 | -1
CC(=O)c1c(C)oc2c1cc(NS(=O)(=O)c1ccc(Br)cc1)c1ccccc12 | 1 | 47* | 24 | -2
SMILES | FBW7 activator | TEAD-YAP block | MITF primary | GPR151 activ
O=C1CC[C@@H](C(=O)N2CCC(Oc3ccc(C(=O)NCCc4ccccc4)cc3)CC2)N1 | 0 | 40* | 0 | 0
Clc1ccc(CN2CCN(CC3CC4C=CC3C4)CC2)cc1 (stereo not given) | 0 | -5 | 26 | -1
Fc1ccc(-c2cc(C(F)(F)F)n3ncc(-c4ccccc4)c3n2)cc1 | 0 | -5 | 9 | 2
Cc1ccc(/C=N/Nc2nncc(-c3ccccc3)n2)o1 | -1 | -42 | -4 | -1
O=C(CCC1CCCC1)NNC(=O)CSc1nc2ccccc2s1 | 0 | 2 | 3 | 1
O=C1CCCN1CCCNc1nc(Nc2ccc(-n3ccnc3)cc2)nc2c1ncn2-c1ccccc1 | 0 | 52* | 12 | 0
O=C(NCc1ccccc1)C(c1ccccc1)N(Cc1cccnc1)C(=O)c1csnn1 (stereo not given) | 6.9* | -4 | 21 | 1
Nc1ccc(C(=O)OCc2nc3cc4ccccc4cc3[nH]2)cc1 | 0 | 48* | -2 | -1
COc1ccc2cc3c(N)nn(C(=O)c4ccccc4Cl)c3nc2c1 | 0 | 45* | 9 | -2
O=C1c2ccccc2C(=O)c2c(O)c(O)cc(O)c21 | 0 | -1 | 30 | 0
Cc1ccc2c(c1)c(=O)c1ccccc1n2CCCC(=O)Nc1ccc(Br)cc1C | 0 | 2 | -7 | 0
CC1CN(C)C(C)CC1NCCC1(c2ccccc2)CC(C)N(C)CC1C (stereo not given) | 0 | 3 | -5 | 4
Cc1ccc(CN[C@H]2C[C@H]3C(=O)N[C@H](CO)C(=O)N3C2)c(C)c1 | 0 | -3 | -18 | 0
CN(C)c1ccc(CN2CCC(C(N)=O)CC2)cc1 | 0 | -16 | 76* | 0
CN(CCc1nc2ccc(F)cc2[nH]1)C(=O)c1cc(COc2cccc3cnccc23)on1 | 0 | 55* | 2 | 0
CCc1cc2c3c(c1)C1(C(=O)N3C(C)(C)C=C2C)C(C#N)=C(N)OC2=C1C(=O)CC(C)(C)C2 (stereo not given) | 0 | 3 | 14 | 0
COc1ccc(C(=O)c2sc3nc(C)ccc3c2N)cc1OC | 0 | 33* | -13 | 0
C/C(=N\Nc1nc2ccccc2[nH]1)c1ccccc1O | -1 | -16 | 52* | 0
COc1ccc(OCC(=O)Nn2c(=S)[nH]c3ccccc3c2=O)cc1 | 0 | 6 | 1 | -1
COc1cccc(/C=N/Nc2cc(-n3cc(C)cn3)ncn2)c1O | 0 | 88* | 73* | -2
c1cnc(SCCCOc2ccc3ccccc3c2)nc1 | 0 | -41 | 4 | 0
Cc1ccc(-c2nnn(CC(=O)NCCC(C)C)n2)cc1 | 0 | 1 | -14 | 0
CCCCN1C(=O)c2cccc3c(N)ccc(c23)C1=O | 1 | -20 | -22 | 2
CCOC(=O)c1ccc(Nc2c([N+](=O)[O-])cncc2[N+](=O)[O-])cc1 | 0 | 17 | -11 | 0
Cc1ccc(/C=N/NC(=O)CCn2nnc3ccccc32)cc1 | 0 | 10 | 4 | 0
SMILES | FBW7 activator | TEAD-YAP block | MITF primary | GPR151 activ
C=CCOC(=O)C1=C(C)Nc2nnnn2C1c1cccc(OC)c1 (stereo not given) | 0 | 50* | 12 | -1
O=C(c1cccnc1)N1CCN(Cc2ccccc2Br)CC1 | 0 | -5 | 40 | 1
CCCCNC(=O)CSc1nnc(-c2cccnc2)n1-c1ccccc1OC | 0 | 10 | 4 | 0
COc1cc([C@@H]2c3cc4c(cc3[C@H](O)C3COC(=O)[C@@H]32)OCO4)cc(OC)c1OC (stereo not given in full) | 0 | 55* | -1 | 1
NC1=NC(=O)C(CC(=O)Nc2ccc(NC(=O)CC3SC(N)=NC3=O)cc2)S1 (stereo not given) | 0 | 4 | 55* | 0
Cc1ccc(NC(=O)c2c(NC(=O)c3ccc(Br)cc3)sc3c2CCCC3)c(C)c1 | 2.1* | 0 | 9 | 2
CC1CCN(Cc2cc(Cl)c3cccnc3c2O)CC1 | -1 | 46* | 43 | 4
Cc1ncn(-c2ccc(Nc3ncc(Br)c(-c4cnn(C)c4)n3)cc2)n1 | 0 | 69* | 12 | -2
